# Measurements: PubChem BioAssay (NCI)
# “And” between values parts separate entries of the source, which are not always exact repeats. Equal entries are not always repeated. The panel holds about 83,000 compounds, 20% with a hit somewhere; the sample as a whole holds those more often.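 Assay: single dose, 48 h. Readout: percent growth (0 = no net growth; negative = cell death). Active: <10.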 The source made the active and inactive calls.
# What was measured:
# Assay in all cases: NCI-60 one-dose screen, 48 h (100 = growth as untreated, 0 = no growth, -100 = all killed)
# [1] = system: T-47D breast; conditions: 10 µM unless noted
# [2] = system: BT-549 breast; conditions: 10 µM unless noted
# [3] = system: MDA-MB-435 melanoma; conditions: 10 µM unless noted
# [4] = system: SW-620 colon; conditions: 10 µM unless noted
# [5] = system: MCF7 breast
# [6] = system: HCT-116 colon; conditions: 10 µM unless noted
# [7] = system: HCC-2998 colon; conditions: 10 µM unless noted
# [8] = system: KM12 colon; conditions: 10 µM unless noted
smiles,measurement,setting,value
Nc1nc(=S)c2[nH]cnc2[nH]1,growth,[1],12.3% (inactive) and 5.25% (active)
same,growth,[2],30.7% (inactive) and 19.5% (inactive)
same,growth,[3],12.3% (inactive) and 5.49% (active)
same,growth,[4],23.3% (inactive) and 15.9% (inactive)
same,growth,[5]; 10 µM,8.17% (active) and -0.975% (active)
same,growth,[5]; 250 µM,-5.31% (active) and -50.8% (active)
same,growth,[6],9.54% (active) and -8.26% (active)
same,growth,[7],6.28% (active)
same,growth,[8],10.1% (inactive) and 11.5% (inactive)
C/C(CC(C)C)=N/NC(N)=S,growth,[1],39% (inactive)
same,growth,[2],107% (inactive)
same,growth,[3],104% (inactive)
same,growth,[4],85.4% (inactive)
same,growth,[5]; 10 µM unless noted,21.3% (inactive)
same,growth,[6],11.8% (inactive)
same,growth,[7],101% (inactive)
Cc1cc(NC(=O)NC(=O)c2ccccc2N(C)C)ccc1Oc1ncc(Br)cn1,growth,[1],36.2% (inactive) and 52.2% (inactive)
same,growth,[2],17.5% (inactive) and 39.1% (inactive)
same,growth,[3],-27.4% (active) and 6.67% (active)
same,growth,[4],28.4% (inactive) and 33.9% (inactive)
same,growth,[5]; 10 µM unless noted,16.5% (inactive) and 16.9% (inactive)
same,growth,[6],17% (inactive) and 21.8% (inactive)
same,growth,[7],1.35% (active) and 50.4% (inactive)
C/C=C/C(=O)OCCCCCCCCCCCC,growth,[1],90.8% (inactive)
same,growth,[2],97% (inactive)
same,growth,[3],115% (inactive)
same,growth,[4],111% (inactive)
same,growth,[5]; 10 µM unless noted,102% (inactive)
same,growth,[6],88.5% (inactive)
same,growth,[7],130% (inactive)
Nc1ccccc1SC(CC(=O)c1ccccc1)c1cccc([N+](=O)[O-])c1 (stereo not given),growth,[1],88.3% (inactive) and 90% (inactive)
same,growth,[2],103% (inactive) and 88.9% (inactive)
same,growth,[3],102% (inactive) and 85.5% (inactive)
same,growth,[4],14.1% (inactive) and 1.5% (active)
same,growth,[5]; 10 µM unless noted,19.3% (inactive) and 19% (inactive)
same,growth,[6],-71.2% (active) and -58.6% (active)
same,growth,[7],110% (inactive)
Cc1cc2nc3ccc(=[N+](C)C)cc-3sc2cc1N,growth,[1],-25.1% (active) and 1.21% (active)
same,growth,[2],48.9% (inactive) and 50.4% (inactive)
same,growth,[3],-68.9% (active) and -41.4% (active)
same,growth,[4],-19.7% (active) and -9.28% (active)
same,growth,[5]; 10 µM unless noted,-3.34% (active) and -28.7% (active)
same,growth,[6],-22.8% (active) and 4.49% (active)
same,growth,[7],18.8% (inactive)
Cc1ccc(N)cc1S(=O)(=O)O,growth,[1],103% (inactive) and 117% (inactive)
same,growth,[2],97.9% (inactive)
same,growth,[3],115% (inactive) and 109% (inactive)
same,growth,[4],104% (inactive) and 105% (inactive)
same,growth,[5]; 10 µM unless noted,105% (inactive) and 98.8% (inactive)
same,growth,[6],103% (inactive)
same,growth,[7],109% (inactive) and 108% (inactive)
O=C1C(=O)c2ccccc2C(O)=C1CC=C(Cl)Cl,growth,[1],80.8% (inactive) and 69% (inactive)
same,growth,[2],63% (inactive) and 71.6% (inactive)
same,growth,[3],43.8% (inactive) and 52.5% (inactive)
same,growth,[4],50.1% (inactive) and 52.6% (inactive)
same,growth,[5]; 10 µM unless noted,37.9% (inactive) and 44.7% (inactive)
same,growth,[6],27.9% (inactive) and 40% (inactive)
same,growth,[7],61.8% (inactive) and 64.4% (inactive)
COc1ccc(CCn2cnn3c(=O)c4ccccc4nc3c2=O)cc1OC,growth,[1],113% (inactive) and 103% (inactive)
same,growth,[2],91.4% (inactive) and 114% (inactive)
same,growth,[3],103% (inactive) and 119% (inactive)
same,growth,[4],101% (inactive) and 112% (inactive)
same,growth,[5]; 10 µM unless noted,106% (inactive) and 100% (inactive)
same,growth,[6],99.4% (inactive) and 107% (inactive)
same,growth,[7],104% (inactive) and 111% (inactive)
Cc1c(Cl)c(C)c(Cc2c(C)c(Cl)c(C)c(Cl)c2O)c(O)c1Cl,growth,[1],1.53% (active)
same,growth,[2],22.6% (inactive)
same,growth,[3],7.62% (active)
same,growth,[4],17.1% (inactive)
same,growth,[5]; 10 µM unless noted,1.6% (active)
same,growth,[6],3.19% (active)
same,growth,[7],25.7% (inactive)
O=C(Nc1ccccc1)OCC(CN1CCCCC1)OC(=O)Nc1ccccc1 (stereo not given),growth,[1],71.5% (inactive) and 97% (inactive)
same,growth,[2],69.7% (inactive) and 102% (inactive)
same,growth,[3],90.3% (inactive) and 97.4% (inactive)
same,growth,[4],104% (inactive) and 96.9% (inactive)
same,growth,[5]; 10 µM unless noted,72.9% (inactive) and 96% (inactive)
same,growth,[6],69.1% (inactive) and 93.6% (inactive)
same,growth,[7],94% (inactive) and 98.4% (inactive)
O=C1Cc2ccccc2C(=O)N1,growth,[1],71.1% (inactive)
same,growth,[2],101% (inactive)
same,growth,[3],99.4% (inactive)
same,growth,[4],56.6% (inactive)
same,growth,[5]; 10 µM unless noted,56.8% (inactive)
same,growth,[6],6.29% (active)
same,growth,[7],103% (inactive)
COCCNC(C)=O,growth,[1],89.5% (inactive)
same,growth,[2],106% (inactive)
same,growth,[3],105% (inactive)
same,growth,[4],105% (inactive)
same,growth,[5]; 10 µM unless noted,94.1% (inactive)
same,growth,[6],105% (inactive)
same,growth,[7],118% (inactive)
CNc1ccc(O)cc1,growth,[1],108% (inactive) and 101% (inactive)
same,growth,[2],107% (inactive) and 103% (inactive)
same,growth,[3],107% (inactive) and 101% (inactive)
same,growth,[4],103% (inactive) and 89.9% (inactive)
same,growth,[5]; 10 µM unless noted,94.9% (inactive) and 110% (inactive)
same,growth,[6],108% (inactive) and 97.3% (inactive)
same,growth,[7],124% (inactive) and 105% (inactive)
